# About 7,900 targets were measured; listed, in parts, are those with a hit and a random draw of the rest. About 0.6% of all pairs of compound and target were hits. Unmarked numbers belong to inactive results.
# Tests used:
# Experiment in all cases: log2 fold change, soluble protein after heating vs DMSO (PISA); higher = thermal stabilisation; K562 cells, 10 uM, 30 min; active = over 0.2 and 3.5 SD of the protein, either way, in both replicates (recomputed)
# erlotinib = compound: C#Cc1cccc(Nc2ncnc3cc(OCCOC)c(OCCOC)cc23)c1 [erlotinib]
# How it was run: (§1)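 K562 cells at 2×10^6 cells/mL were treated with 10 μM compound for 30 min. Aliquots were heated for 3 min across 48°C-58°C, pooled, and extracted in PBS with 0.5% NP-40 at 4°C; soluble protein was the supernatant after 21,000xg for 90 min. Soluble protein was quantified by TMTpro 16plex LC-MS/MS with channel sums equalised, and reported as log2 fold change in thermal stability against DMSO controls, with values from duplicates.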
# [1] = compound: C/C(=N\NC(=O)C1=CC(=CC=C1)S(=O)(=O)N2CCOCC2)/C3=C(C=CC(=C3)Cl)O
# How it was run: as §1
# [2] = compound: C1=CC(=C(C=C1Cl)C2=NC3=NC=CN=C3C(=N2)NC4=CC=NC=C4)F
# How it was run: as §1
# [3] = compound: C1=CC(=CC=C1C2=NC3=C(N2)C=C(C=C3)C(=O)N)OC4=CC=C(C=C4)Cl
# How it was run: as §1
# [4] = compound: C1=CC2=C(C=CC(=C2)/C=C\3/C(=O)NC(=NCC4=CC=CS4)S3)N=C1
# How it was run: as §1
# [5] = compound: C1=CC2=NC=CN=C2C=C1/C=C/3\C(=O)NC(=O)S3
# How it was run: as §1
# [6] = compound: C1=CC=C(C=C1)C2=NC(=C(N2)C3=CC=NC=C3)C4=CC(=C(C=C4)Cl)O
# How it was run: as §1
# [7] = compound: C1=CC=C2C(=C1)C3=NNC4=CC=CC(=C43)C2=O
# How it was run: as §1
# [8] = compound: C1CCN(C1)C(=O)NC2=CC=CC(=C2)NC3=NC=C(C(=N3)NCCC4=CN=CN4)Br
# How it was run: as §1
# [9] = compound: C1CN(CCC1(CC2=CC=C(C=C2)Cl)N)C3=NC=NC4=C3C=CN4
# How it was run: as §1
# IRAK-1-4 Inhibitor I = compound: C1COCCN1CCN2C3=CC=CC=C3N=C2NC(=O)C4=CC(=CC=C4)[N+](=O)[O-] [IRAK-1-4 Inhibitor I]
# How it was run: as §1
# ibrutinib = compound: C=CC(=O)N1CCC[C@@H](n2nc(-c3ccc(Oc4ccccc4)cc3)c3c(N)ncnc32)C1 [ibrutinib]
# How it was run: as §1
# [10] = compound: CC(=O)c1cnc2ccc(-c3cc(Cl)c(O)c(Cl)c3)nc2c1N[C@H]1CC[C@H](CN(C)C)CC1
# How it was run: as §1
# ralimetinib = compound: CC(C)(C)Cn1c(N)nc2ccc(-c3[nH]c(C(C)(C)C)nc3-c3ccc(F)cc3)nc21 [ralimetinib]
# How it was run: as §1
# [11] = compound: CC(C)(O)CC(=O)NCCn1ccc2ncnc(Nc3ccc(Oc4cccc(C(F)(F)F)c4)c(Cl)c3)c21
# How it was run: as §1
# [12] = compound: CC(C)C1=C2N=C(C=C(N2N=C1)NCC3=CC=CC=C3)NCCCCCCN
# How it was run: as §1
# [13] = compound: CC(C)C[C@@H](C=O)NC(=O)[C@H](CC(C)C)NC(=O)[C@H](CC(C)C)NC(=O)OCc1ccccc1
# How it was run: as §1
# pinometostat = compound: CC(C)N(C[C@H]1O[C@@H](n2cnc3c(N)ncnc32)[C@H](O)[C@@H]1O)[C@H]1C[C@@H](CCc2nc3cc(C(C)(C)C)ccc3[nH]2)C1 [pinometostat]
# How it was run: as §1
# [14] = compound: CC1=C(C(CC(=O)N1)C2=CC=C(C=C2)C(F)(F)F)C(=O)NC3=C(C=C4C(=C3)C=NN4)F
# How it was run: as §1
# [15] = compound: CC1=C(C2=C(C=C1)C(=O)C3=CC=CC=C3N2CCCN)C
# How it was run: as §1
# Sequence of UniProt Q13535 (Q13535 whole entry, looked up): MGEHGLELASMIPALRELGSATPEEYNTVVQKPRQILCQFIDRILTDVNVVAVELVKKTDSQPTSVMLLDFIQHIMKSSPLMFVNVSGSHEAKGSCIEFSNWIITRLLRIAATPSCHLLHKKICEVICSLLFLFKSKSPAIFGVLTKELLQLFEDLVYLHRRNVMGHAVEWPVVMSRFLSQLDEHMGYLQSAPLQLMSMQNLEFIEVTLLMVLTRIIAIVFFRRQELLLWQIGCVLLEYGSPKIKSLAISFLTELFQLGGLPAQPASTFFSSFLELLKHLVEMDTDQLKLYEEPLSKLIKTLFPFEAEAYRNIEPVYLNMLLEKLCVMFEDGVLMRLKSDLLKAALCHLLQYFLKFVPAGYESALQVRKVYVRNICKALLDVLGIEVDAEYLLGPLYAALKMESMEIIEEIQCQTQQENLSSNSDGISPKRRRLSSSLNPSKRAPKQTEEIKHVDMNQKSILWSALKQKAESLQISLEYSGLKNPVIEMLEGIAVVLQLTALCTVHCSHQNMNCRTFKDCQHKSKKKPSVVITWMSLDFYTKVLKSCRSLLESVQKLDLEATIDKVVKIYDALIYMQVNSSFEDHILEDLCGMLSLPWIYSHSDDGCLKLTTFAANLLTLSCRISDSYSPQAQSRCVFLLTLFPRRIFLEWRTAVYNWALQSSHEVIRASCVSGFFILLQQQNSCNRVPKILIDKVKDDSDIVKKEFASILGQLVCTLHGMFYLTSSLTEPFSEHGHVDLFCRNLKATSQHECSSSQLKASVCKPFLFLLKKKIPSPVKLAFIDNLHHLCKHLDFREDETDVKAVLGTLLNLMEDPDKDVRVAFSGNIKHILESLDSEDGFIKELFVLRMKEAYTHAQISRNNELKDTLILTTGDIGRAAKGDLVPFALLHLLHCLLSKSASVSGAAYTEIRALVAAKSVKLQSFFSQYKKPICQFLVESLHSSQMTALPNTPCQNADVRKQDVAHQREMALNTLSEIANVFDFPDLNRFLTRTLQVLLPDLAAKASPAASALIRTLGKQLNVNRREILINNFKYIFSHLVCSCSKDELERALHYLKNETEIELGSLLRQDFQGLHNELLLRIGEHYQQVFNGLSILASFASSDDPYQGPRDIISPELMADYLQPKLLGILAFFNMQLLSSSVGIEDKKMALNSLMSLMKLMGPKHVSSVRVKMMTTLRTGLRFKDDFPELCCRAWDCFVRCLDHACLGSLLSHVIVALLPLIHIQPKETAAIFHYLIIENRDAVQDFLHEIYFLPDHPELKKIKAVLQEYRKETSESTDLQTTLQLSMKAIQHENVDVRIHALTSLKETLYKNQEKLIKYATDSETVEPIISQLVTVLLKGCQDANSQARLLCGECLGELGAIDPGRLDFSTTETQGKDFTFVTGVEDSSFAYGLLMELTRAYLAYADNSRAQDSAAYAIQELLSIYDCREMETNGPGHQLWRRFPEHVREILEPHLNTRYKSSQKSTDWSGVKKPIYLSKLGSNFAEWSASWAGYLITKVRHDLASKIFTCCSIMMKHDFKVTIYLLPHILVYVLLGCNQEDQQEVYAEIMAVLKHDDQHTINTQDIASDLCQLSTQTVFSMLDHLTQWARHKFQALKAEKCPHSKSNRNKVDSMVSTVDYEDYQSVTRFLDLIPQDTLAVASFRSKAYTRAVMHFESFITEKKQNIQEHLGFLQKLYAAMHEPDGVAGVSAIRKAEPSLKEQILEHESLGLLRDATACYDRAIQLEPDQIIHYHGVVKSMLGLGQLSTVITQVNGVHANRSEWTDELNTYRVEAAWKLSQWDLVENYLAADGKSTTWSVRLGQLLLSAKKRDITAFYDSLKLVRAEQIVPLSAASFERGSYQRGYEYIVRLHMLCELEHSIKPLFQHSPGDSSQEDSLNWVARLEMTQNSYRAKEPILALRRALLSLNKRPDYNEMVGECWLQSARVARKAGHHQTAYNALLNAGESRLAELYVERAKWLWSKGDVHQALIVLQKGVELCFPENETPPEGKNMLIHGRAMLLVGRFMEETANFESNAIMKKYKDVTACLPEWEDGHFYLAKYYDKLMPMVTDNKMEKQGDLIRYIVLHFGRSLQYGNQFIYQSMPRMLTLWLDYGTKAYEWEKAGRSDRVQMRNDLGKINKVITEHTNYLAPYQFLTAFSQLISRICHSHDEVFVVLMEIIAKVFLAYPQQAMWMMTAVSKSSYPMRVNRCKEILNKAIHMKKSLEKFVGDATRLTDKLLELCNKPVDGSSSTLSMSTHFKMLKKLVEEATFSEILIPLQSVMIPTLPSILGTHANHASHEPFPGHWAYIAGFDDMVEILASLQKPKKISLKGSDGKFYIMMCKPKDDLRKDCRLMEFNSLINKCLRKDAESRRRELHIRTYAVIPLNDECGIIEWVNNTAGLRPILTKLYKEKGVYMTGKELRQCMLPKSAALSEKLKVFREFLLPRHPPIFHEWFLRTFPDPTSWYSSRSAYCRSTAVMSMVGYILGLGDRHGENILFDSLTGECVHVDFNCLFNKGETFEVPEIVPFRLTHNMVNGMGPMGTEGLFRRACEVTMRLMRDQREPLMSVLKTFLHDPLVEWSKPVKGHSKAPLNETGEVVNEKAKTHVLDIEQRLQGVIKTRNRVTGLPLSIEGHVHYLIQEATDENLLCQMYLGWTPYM
# Sequence of UniProt Q96KE9 (Q96KE9 whole entry, looked up): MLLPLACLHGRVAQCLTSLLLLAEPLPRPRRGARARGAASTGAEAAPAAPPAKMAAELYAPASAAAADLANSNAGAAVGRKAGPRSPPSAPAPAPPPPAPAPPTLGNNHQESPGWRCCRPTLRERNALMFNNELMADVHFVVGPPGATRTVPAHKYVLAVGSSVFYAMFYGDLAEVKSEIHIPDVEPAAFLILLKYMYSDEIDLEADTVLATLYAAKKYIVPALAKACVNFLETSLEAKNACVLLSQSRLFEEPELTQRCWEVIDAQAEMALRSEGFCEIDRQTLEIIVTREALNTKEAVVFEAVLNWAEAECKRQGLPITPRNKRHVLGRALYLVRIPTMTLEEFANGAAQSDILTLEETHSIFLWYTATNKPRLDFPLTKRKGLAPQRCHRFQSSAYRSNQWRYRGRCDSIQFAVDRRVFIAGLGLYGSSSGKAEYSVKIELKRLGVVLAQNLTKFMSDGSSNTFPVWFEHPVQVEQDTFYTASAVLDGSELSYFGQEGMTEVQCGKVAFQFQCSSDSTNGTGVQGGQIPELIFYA
# Sequence of UniProt Q9BRQ8 (Q9BRQ8 whole entry, looked up): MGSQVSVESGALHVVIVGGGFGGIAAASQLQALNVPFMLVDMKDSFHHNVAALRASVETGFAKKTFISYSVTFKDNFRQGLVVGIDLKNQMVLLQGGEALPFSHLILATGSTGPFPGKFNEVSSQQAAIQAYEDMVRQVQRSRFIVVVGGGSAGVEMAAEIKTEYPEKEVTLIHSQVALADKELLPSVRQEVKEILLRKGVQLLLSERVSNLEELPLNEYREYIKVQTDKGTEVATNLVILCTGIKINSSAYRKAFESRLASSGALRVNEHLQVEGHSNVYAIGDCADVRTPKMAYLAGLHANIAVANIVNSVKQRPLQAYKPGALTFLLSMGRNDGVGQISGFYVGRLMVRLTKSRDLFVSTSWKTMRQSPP
# Sequence of UniProt P49189 (P49189 whole entry, looked up): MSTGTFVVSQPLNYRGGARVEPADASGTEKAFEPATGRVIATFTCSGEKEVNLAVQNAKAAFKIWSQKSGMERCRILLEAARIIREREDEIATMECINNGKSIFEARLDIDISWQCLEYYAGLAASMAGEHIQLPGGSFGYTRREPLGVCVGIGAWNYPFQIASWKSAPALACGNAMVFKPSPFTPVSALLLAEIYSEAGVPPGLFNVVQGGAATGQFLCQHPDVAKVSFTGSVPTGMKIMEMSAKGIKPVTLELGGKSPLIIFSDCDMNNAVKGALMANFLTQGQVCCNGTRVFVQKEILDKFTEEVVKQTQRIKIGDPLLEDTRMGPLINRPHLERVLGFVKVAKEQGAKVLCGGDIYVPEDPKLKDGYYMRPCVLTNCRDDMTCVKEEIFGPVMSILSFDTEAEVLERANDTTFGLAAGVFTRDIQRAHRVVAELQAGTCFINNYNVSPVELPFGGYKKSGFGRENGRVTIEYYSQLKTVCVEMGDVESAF
# Sequence of UniProt Q9UII2 (Q9UII2 whole entry, looked up): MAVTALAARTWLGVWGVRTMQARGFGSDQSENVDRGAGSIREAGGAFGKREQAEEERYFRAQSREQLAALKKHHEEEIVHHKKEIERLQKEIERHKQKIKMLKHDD
# Sequence of UniProt Q9Y6E2 (Q9Y6E2 whole entry, looked up): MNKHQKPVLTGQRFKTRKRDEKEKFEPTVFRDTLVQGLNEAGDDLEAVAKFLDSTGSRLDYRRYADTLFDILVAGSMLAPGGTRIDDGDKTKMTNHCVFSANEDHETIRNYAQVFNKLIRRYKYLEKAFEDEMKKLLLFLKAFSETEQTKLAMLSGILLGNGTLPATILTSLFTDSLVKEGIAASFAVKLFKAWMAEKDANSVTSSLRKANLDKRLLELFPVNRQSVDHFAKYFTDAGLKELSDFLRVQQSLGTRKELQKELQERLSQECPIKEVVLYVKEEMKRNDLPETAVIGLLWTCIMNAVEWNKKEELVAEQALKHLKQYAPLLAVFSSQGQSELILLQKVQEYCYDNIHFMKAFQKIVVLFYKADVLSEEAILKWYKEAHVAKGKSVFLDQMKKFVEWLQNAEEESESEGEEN
# Sequence of UniProt P08758 (P08758 whole entry, looked up): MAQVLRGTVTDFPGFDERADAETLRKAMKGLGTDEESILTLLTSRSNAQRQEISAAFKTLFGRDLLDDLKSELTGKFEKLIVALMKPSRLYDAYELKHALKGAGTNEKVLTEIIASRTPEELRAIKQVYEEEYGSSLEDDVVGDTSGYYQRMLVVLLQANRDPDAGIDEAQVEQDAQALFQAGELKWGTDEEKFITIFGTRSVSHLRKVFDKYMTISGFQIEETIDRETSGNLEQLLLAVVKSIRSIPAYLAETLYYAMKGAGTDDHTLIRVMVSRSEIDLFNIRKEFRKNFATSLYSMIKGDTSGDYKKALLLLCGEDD
# Sequence of UniProt Q9Y587 (Q9Y587 whole entry, looked up): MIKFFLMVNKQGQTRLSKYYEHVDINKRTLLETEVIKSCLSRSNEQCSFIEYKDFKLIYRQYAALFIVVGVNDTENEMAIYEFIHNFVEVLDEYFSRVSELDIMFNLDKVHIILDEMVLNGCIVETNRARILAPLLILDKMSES
Target,log2 fold change (erlotinib),log2 fold change [1],log2 fold change [2],log2 fold change [3],log2 fold change [4],log2 fold change [5],log2 fold change [6],log2 fold change [7],log2 fold change [8],log2 fold change [9],log2 fold change (IRAK-1-4 Inhibitor I),log2 fold change (ibrutinib),log2 fold change [10],log2 fold change (ralimetinib),log2 fold change [11],log2 fold change [12],log2 fold change [13],log2 fold change (pinometostat),log2 fold change [14],log2 fold change [15]
BZW2 (UniProt Q9Y6E2),-0.018,0.106,0.054,-0.016,0.033,0.026,0.022,0.013,0.037,-0.021,0.04,-0.043,0,-0.016,-0.121,-0.163,-0.003,-0.011,-0.005,0.014
ATP5IF1 (UniProt Q9UII2),0.001,-0.122,0.032,-0.005,-0.104,0.007,-0.051,0.153,0.053,0.032,0.121,0.012,0.018,-0.1,0.099,0.056,-0.048,-0.06,0.009,-0.006
BMP2K (UniProt Q9NSY1),0.079,-0.16,-0.016,-0.024,0.178,-0.042,-0.012,0.388 (active),0.353,-0.061,0.003,0.071,0.559 (active),0.058,-0.028,-0.027,0.085,-0.008,0.023,-0.009
AIFM2 (UniProt Q9BRQ8),-0.038,0.045,-0.001,0.064,-0.025,-0.032,0.041,0.172,-0.045,0.064,0.011,-0.008,0,-0.005,0.189,0.161,-0.061,0.044,-0.062,0.021
AP2B1 isoform 2 (UniProt P63010),-0.021,0.017,-0.01,0.003,0.004,-0.009,-0.004,-0.158,-0.225 (active),-0.003,-0.002,0.025,-0.034,0,0.008,0.029,0.005,0.011,0.027,0.035
ANXA5 (UniProt P08758),-0.012,0.1,0.06,-0.039,0.009,0.002,0.013,0.038,0.022,-0.012,-0.013,-0.05,-0.019,-0.018,-0.006,-0.069,0.017,-0.026,0,0.032
ARFGEF1 (UniProt Q9Y6D6),0.016,0.025,0.03,-0.03,0.016,0.015,0.101,0.051,-0.013,0.043,0.016,-0.061,0.036,0.132,-0.018,0.051,-0.019,0.001,-0.065,0.07
ATR (UniProt Q13535),0.014,-0.011,-0.039,0.018,0.02,0.02,-0.017,0.086,-0.029,0.046,0.093,0.031,0.021,-0.03,-0.077,0.046,0.037,0.101,0.002,0.109
APAF1 (UniProt O14727),0.207,0.066,-0.073,0.141,0.016,–,0.037,0.011,–,–,0.001,–,-0.153,-0.07,-0.08,-0.156,0.135,0.066,0.047,–
BRD8 isoform 2 (UniProt Q9H0E9),0.157,0.016,0.029,0.082,0.035,0.055,-0.152,-0.044,-0.027,0.021,0.028,0,0.036,-0.103,0.021,-0.003,0.093,0.01,–,-0.071
BECN1 (UniProt Q14457),-0.007,-0.035,0.043,-0.042,-0.001,0.085,-0.043,0.008,0.002,-0.042,-0.003,-0.018,0.003,-0.004,-0.011,-0.031,-0.015,-0.032,-0.058,0.084
ALDH9A1 (UniProt P49189),0.131,0.021,0.035,-0.077,-0.023,0.013,-0.103,0.043,0.035,0.045,–,-0.008,-0.024,-0.077,0,-0.27,0.185,–,-0.056,-0.035
ADH5 (UniProt P11766),-0.012,0.034,0.05,-0.016,0.001,0.007,-0.039,0.002,0.004,0.037,0.038,0.011,0.014,-0.097,-0.02,0.05,-0.041,-0.05,0.01,0.019
AP4S1 (UniProt Q9Y587),-0.014,-0.013,-0.015,0.078,-0.456 (active),0,–,-0.111,–,–,-0.061,-0.12,0.008,–,-0.079,0,–,-0.145,0.027,–
BTBD6 (UniProt Q96KE9),0.407,-0.706 (active),0.165,-0.188,0.016,-0.057,0.3,0.081,-0.19,0.185,–,0.136,0.145,0.201,-0.008,0.296,0.025,–,0.068,0.005
ACVR1 (UniProt Q04771),-0.101,-0.051,0.021,0.031,-0.021,–,–,0.136,-0.326,0.035,–,–,0.873 (active),–,-0.158,0.06,–,–,–,0.127
ALKBH4 (UniProt Q9NXW9),0.067,0.084,0.018,0.078,0.106,-0.129,0.032,-0.006,-0.074,0.091,0.009,-0.126,-0.07,0.017,-0.12,-0.086,-0.033,-0.065,–,-0.11
